Laboratory results as given in PubChem BioAssay AID1035475 (Broad Institute, 2014).
Entries with a potency or affinity are not part of this list. Inconclusive results are not listed. Active and inactive are the calls of the source.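 How the source made its calls: active means fluorescent signal drops by 40% or more, counted as a hit; inconclusive means no clear call, values can overlap the other calls; inactive means the rest, including any activity in the opposite direction.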

test: inhibitors of fibronectin matrix deposition, dose response, AH1F cells, Alexa488-FN fluorescence, cherry-picks (AID 1035475); details: AH1F fibroblasts, overnight; series mostly up to 35 µM; activity change, negative = inhibition: at the top concentration;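 further: AH1F fibroblasts incorporating labeled fibronectin into their extracellular matrix; 0% = neutral control wells and -100% = wells without labeled fibronectin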

Row | Structure (SMILES) | activity change, negative = inhibition
1 | O=C(Nc1ccccc1F)N1C[C@@H]2[C@H](c3ccccc31)[C@@H](CO)N2C(=O)C1CC1 | 16.1% (inactive)
2 | Cc1ccc(CS(=O)Cc2ccc(C(=O)NC3CCCC(C)C3C)o2)cc1 (centres undefined) | -16.8% (inactive)
3 | CCOC(=O)C1=C(C)Nc2nc3ccccc3n2C1c1ccncc1 (centres undefined) | 0.713% (inactive)
4 | C[C@@H]1CN([C@H](C)CO)C(=O)c2cc(NC(=O)CCCN(C)C)ccc2O[C@H]1CN(C)Cc1ccc(-c2ccccc2)cc1 | 3.88% (inactive)
5 | C[C@@H]1CN([C@@H](C)CO)C(=O)c2cc(-c3ccccc3)cnc2O[C@@H]1CN(C)Cc1ccccc1 | 15.3% (inactive)
6 | C[C@@H]1CN([C@H](C)CO)C(=O)c2cc(NC(=O)C3CCCCC3)ccc2O[C@H]1CN(C)Cc1ccc(-c2ccccc2)cc1 | 6.62% (inactive)
7 | O=C(CC1Nc2ccccc2NC1=O)Nc1ccc2c(c1)OCO2 (centres undefined) | 5.64% (inactive)
8 | O=C(c1cccnc1)N1C[C@@H]2[C@H](c3ccccc31)[C@H](CO)N2CC1CCCC1 | 41.4% [at 30 µM] (inactive)
9 | COc1ccc(-c2oc3ncnc(NCCCN4CCOCC4)c3c2-c2ccc(OC)cc2)cc1 | -21.5% (inactive)
10 | O=C(CCNS(=O)(=O)c1cccc2nonc12)NC1CCCc2ccccc21 (centres undefined) | -21.1% (inactive)
11 | N#C[C@@H]1[C@H](c2ccccc2C2=CCCCC2)[C@@H](CO)N1S(=O)(=O)c1ccccc1 | 59.9% (inactive)
12 | CC(C)C(=O)Nc1ccc2c(c1)C(=O)N(C)[C@@H]1CC[C@H](CC(=O)O)O[C@@H]1CO2 | 51.2% (inactive)
13 | O=S(=O)(c1ccccc1F)N1CC[C@H]2[C@H](CO)Nc3ccc(-c4cccc(F)c4)cc3[C@H]21 | 11.5% (inactive)
14 | COC(=O)C[C@@H]1CC[C@H]2[C@H](COc3ccc(NC(=O)Cc4cccs4)cc3C(=O)N2C)O1 | -0.769% [at 30 µM] (inactive)
